The supplement of paper PMC10105736
Unmarked numbers belong to inactive results.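 The calls were made as follows: active = MAPPIT score above the 99th percentile of random reference set scores in the same batch; inactive = at or below it.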

Key:
Experiment in all cases: MAPPIT interaction score (arbitrary units); higher = stronger binary interaction signal, active = hit call of the paper
[1] = biological target: lwr; details: MAPPIT configuration: N-N
[2] = biological target: l(3)neo38; details: MAPPIT configuration: N-N; pair source set: Lit-BS-16
[3] = biological target: lola; details: pair source set: RRS
[4] = biological target: kappaB-Ras; details: MAPPIT configuration: N-N; pair source set: DPIM
[5] = biological target: laza; details: MAPPIT configuration: N-N; pair source set: screen_2
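Also: HEK293T cells with Epo stimulation, STAT-responsive firefly luciferase reporter, fold induction versus unstimulated cells divided by the larger fold induction of two negative controls lacking either bait or prey.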

B1: CG12259 (protein)
chain: MAHYKGAASEAGRAAQLMKKREIQQQEIEFRKKKIEEELKLDKIENKFATHYDAVEQQLKSSTIGLVTLDEMKAKQEDIVREREKKLAQKKDEKDREKQRALEAIQAEKNKQKRQIQALSFNLDDDEEEEEEDDEDHDKKQLKIKQEDQPKPKWTEIKEDILPIKKKKICKNPDVDTSFLPDREREEQENRLREQLRQEWVMQQAELKDEDISITFSYWDGSGHRRNVLMKKGNSIYQFLQKCLELLRKEFIELKTVMADQLMYVKEDLILPHHYSFYDFIVTKARGKSGPLFQFDVHDDVRMISDASVEKEESHAGKVLLRSWYERNKHIFPASRWEPYDPTKSYDKYTIKDKDKSKK
MAPPIT interaction score ([1]; pair source set: Finley_Y2H): 0.18

B2: Pdk1 (protein)
chain: MKCKSWSNKINNYVVRKIKSIKINGTQQQLQLPGSGASGIAAAAVITVASDCGENCSSNGTEHQQHFNIATTTATSATEATMPAMAKEKASATVSLGESNFRDINLKDLAVVVEAASRLHHQQNVCGCGAVSSTENNNNSRYGSSKYLTNGHTSPLAAAVASNSSSVATTPHCRMLHNCSLQQYQNDIRQQTEILDMLRQQHQQGYQSQQQQQQPQQQQEQQQQQEQSQQQQQLQNPAPRRSPNDFIFGRYIGEGSYSIVYLAVDIHSRREYAIKVCEKRLILRERKQDYIKREREVMHQMTNVPGFVNLSCTFQDQRSLYFVMTYARKGDMLPYINRVGSFDVACTRHYAAELLLACEHMHRRNVVHRDLKPENILLDEDMHTLIADFGSAKVMTAHERALATEHCSEQRRSNSDEDDEDSDRLENEDEDFYDRDSEELDDGDDEQQQEEMDSPRHRQRRYNRHRKASFVGTAQYVSPEVLQNGPITPAADLWALGCIVYQMIAGLPPFRGSNDYVIFKEILDCAVDFPQGFDKDAEDLVRKLLRVDPRDRLGAQDEFGYYESIRAHPFFAGIDWQTLRQQTPPPIYPYLPGVSQDEDFRSSYTVPGDLEPGLDERQISRLLSAELGVGSSVAMPVKRSTAKNSFDLNDAEKLQRLEQQKTDKWHVFADGEVILKKGFVNKRKGLFARKRMLLLTTGPRLIYIDPVQMIKKGEIPWSPDLRAEYKNFKIFFVHTPNRTYYLDDPEGYAIHWSEAIENMRKLAYGDPSSTSAVSCSSGSSNSLAVISNSSAASSSNSPTVKRSSPVNAPQASTASDNRTLGSTRTGTSPSKKTASK
MAPPIT interaction score [2]: 1.81

B3: CG3262 (protein)
chain: MERLLINTIWRSYATKLTGSQVKLMARGLPKKQPIIGVQDIIVVASGKGGVGKSTVAVNFACSLAKLGKRVGLLDGDIFGPTIPLLMNVHGEPVVNDKNLMIPPQNYNVKCLSMGMLTPVETSVIWRGPLVMSAIQRLLKGTDWGLLDVLVIDTPPGTGDVHLSLSQHAPITGVILVTTPHTAAVQVTLKGASMYEKLNVPIFGVVENMKYTICQNCNQRLEFFKDSRISSLPRKLISLPLDSRIADSNESGVPVVIKYPDSKYSYLFTQLAEEITQILNEQRCNQNQNNSAH
MAPPIT interaction score ([3]; MAPPIT configuration: N-C): 0.425
MAPPIT interaction score ([3]; MAPPIT configuration: N-N): 0.0633

B4: Cp1 (protein)
chain: MNHLGVFETRFRPRTRHKSQRAQLIPEQITMRTAVLLPLLALLAVAQAVSFADVVMEEWHTFKLEHRKNYQDETEERFRLKIFNENKHKIAKHNQRFAEGKVSFKLAVNKYADLLHHEFRQLMNGFNYTLHKQLRAADESFKGVTFISPAHVTLPKSVDWRTKGAVTAVKDQGHCGSCWAFSSTGALEGQHFRKSGVLVSLSEQNLVDCSTKYGNNGCNGGLMDNAFRYIKDNGGIDTEKSYPYEAIDDSCHFNKGTVGATDRGFTDIPQGDEKKMAEAVATVGPVSVAIDASHESFQFYSEGVYNEPQCDAQNLDHGVLVVGFGTDESGEDYWLVKNSWGTTWGDKGFIKMLRNKENQCGIASASSYPLV
MAPPIT interaction score [4]: 0.259

B5: pcs (protein)
chain: MSSAEDGELDPQIQIELENLNSATDEINKLEIELEEANSTFRILLNESTRRLKVSSKKLGNCIEKARPYYEALDKAREAQIECQKAAVKFQRANEIHAAAKETVALAEQRFMSNSHEWQFDNAWQEMLNHATQKVMDAETQKADCHAEHQRLTKLFNAAEQKLQQLEDRFRRSINKSRPYFEEKQVCQDQLQTQKNRIQELQQQVAGAKSTYSTALRNLERISEDIHRQRGDFPTPPGPREPGVGAELNSPTSSALPSLPDFQLELEKCDYPSIAGSQMSLGAKTPQAAAETEDEEDACDYDETGAGELRGVVDERDLEALRQKVKILAVRPIEGGDGQQQNDVWEHELKATVDKLDHLMMLKETAKRQQTNRLKSTEQRPDSLGAEALKRHCDVVEVKVTSCATTASLPVTPHHQLNHLAPPTPIKKLQQQLAPLPSVNVSMRELPLLARLSNELLDRSSAAFGGVRKTLRRRSLE
MAPPIT interaction score ([1]; pair source set: Curagen_low_conf): -0.177

B6: Es2 (protein)
chain: MSATTRTPATPGTPGTPGSLAMEVARVQNSALAEFKKPTAMVRHKNKPKILTEEKYIEEMSKIIQRDFFPDLERLRAQNDYLDAESRRDFVQMAEIRERYSLGRISGTGRSTSRRNNAMSPATFETPVSQAKCSNTPLPNSRATDTPFSTDGSEKSDAEGRDTTAKLSLDAFLQKYTSEDNQSFQEIIETAEAKLRQKYAVLYNHEKLSAEQLQRALMLPSIETQFEEPDPLRKIETWNYTNMNSIMYVPDGVEYTEEERVQLAERKQSIQHNATRLPDEAKHREMDTKKLNDEVPQNGAGGATATPKVRGFDLLRSPSPRPGEAFSPIMTWGEIDGTPFRLDGGDTPLRPTQGPSFRINENSRRENIAIALAERVSERMRNQKQMALDTARRNIGSPLIRTNMERLASMSPAAQLLATGKLGIRGTPRLRHTPSPMSGRKRKVTPGVVRSTNTPILGEPKPKQQAKISTPAKNVTIDTGSTLTDDLLKIPTKRRTAADFF
MAPPIT interaction score [5]: 0.373
